By AC50 is commonly meant the concentration giving half of the maximal activity seen.

Active and inactive are the calls of the source. The calls were made as follows: active = hit-call score of the fitted dose curve at least 0.9, where 1 is the maximum; inactive = score below 0.9.

Read-out in this assay: Forkhead box O3 (FOXO3), FOXO3 (gene 2309)
The assay can be described thus: LTEA_HepaRG_FOXO3: Life Technologies and Expression Analysis (LTEA) Assay for Forkhead box O3 (FOXO3) using HepaRG (AID 2283459). Conditions: mRNA level, 48 h; actives raise or lower the signal. Here is the method:
LTEA_HepaRG is a cell based, multiplexed-readout assay that uses HepaRG, a human liver cell line, with measurements taken at 48 hours after chemical dosing on a 96-well plate.LTEA_HepaRG_FOXO3 is one of 102 assay component(s) measured in the LTEA HepaRG cell culture assay. It is a marker of Cell proliferation, survival, death.Data from the assay component LTEA_HepaRG_FOXO3 was analyzed into 1 endpoint. This assay endpoint, LTEA_HepaRG_FOXO3, was analyzed with bidirectional fitting relative to DMSO as the negative control and baseline of activity. Using a type of inducible reporter, measures of mRNA induction for gain or loss-of-signal activity can be used to understand regulation of transcription factor activity. To generalize the intended target to other relatable targets, this assay endpoint is annotated to the dna binding intended target family, where the subfamily is forkhead box protein.
A total of 1060 chemcials from the ToxCast library were tested in eight-point concentration-response experiments. Cell culture and cytotoxicity assays were conducted at Thermo Fisher Scientific's Custom Services facility (Madison, WI). A single lot of human HepaRG cells (Thermo Fisher Scientific, Frederick, MD) was used for the cell culture experiments. 96-well format collagen type I coated plates of human HepaRG cells were prepared using established methods. Briefly, cryopreserved HepaRG cells were thawed, plated at a density of approximately 100,000 cells/well in HepaRG Thaw, Plate, and General Purpose media (HPRG770, Thermo Fisher Scientific), and incubated for 48 hours. 0.5% DMSO was selected as vehicle control to balance the requisite need of DMSO in HepaRG cultures to maintain differentiation (for example, baseline metabolism, proportions of hepatocytes vs. cholangiocytes), while enabling further hepatic receptor pathway activation (for example, PXR and CAR) in response to chemical exposure. 48 hours after plating, the culture medium was replaced with HepaRG Serum-Free Incudtion Media. Cells were exposed to each test chemical in duplicate and maintained in CO2 incubators for another 48 hours. Chemical plates were thawed to room temperature and 200x concentrations of treatment groups were prepared. 8-point conentration-reponse curves were made with the highest exposure at 100 uM, followed by half-log dilutions, all in 0.5% DMSO. Each test plate contained variouse controls, induction positive controls (1mM phenobarbital), cytotoxicity positive controls ([…] aflatoxin B1), vehicle controls (0.5% DMSO), and total lysis controls (0.5% DMSO). Cell morphology images were taken using an Essen IncuCyte FLR automated microscope, with six 96-well plates imaged in about 24 minutes. Images were captured and exported and JPEG files. Spent culture media was transfered to black-well plates for the LDH assay, and remaining media was sorted at -80 C for later use. Cells were treated with RLT buffer and frozen until shipped for gene expression analysis. Total RNA was isolated from the cell suspension in 75 uL of Buffer RLT (Qiagen, Germantown, MD 20874) by Quintiles/Expression Analysis (Durham, NC) using a custom isolation procedure. Total RNA from each plate well was transferred to a preamplification plate. Fluidigm's 96.96 Dynamic ArrayTM (Fluidigm, Amsterdam, the Netherlands) technology was used for gene expression analyses by quantitative reverse transcription polymerase chain reaction (qRT-PCR, performed by Quintiles/Expression Analysis, Durham, NC)89. Standard TaqManTM Assays (Applied Biosystems/ThermoFisher Scientific, Foster City, CA) were used to assess the expression of 93 genes selected based on their selectivity and sensitivity to important hepatic receptors known to be modulated by environmental chemicals; importance in human hepatocyte functionality; and hepatotoxicity. […]
`Cc1ccc(O)c(C)c1`: the compound was called inactive.

Turning to `NS(=O)(=O)C(F)(F)C(F)(F)C(F)(F)C(F)(F)C(F)(F)C(F)(F)C(F)(F)C(F)(F)F`, the AC50 was 6.91 µM (active).

As for `O=C(O)C(F)(F)C(F)(F)C(F)(F)C(F)(F)C(F)(F)F`, the outcome was inactive.

As to `c1ccc(-c2ccccc2)cc1`, the compound was classed as inactive.

With `Nc1ccc(-c2ccc(N)cc2)cc1`, the result was inactive.

With `Oc1c(Cl)c(Cl)c(Cl)c(Cl)c1Cl`, the AC50 was 1.64 µM (active).

`CC(C)(c1ccccc1)c1ccc(O)cc1`: the call was inactive.

With `CC(C)C(=O)OCC(C)(C)C(OC(=O)C(C)C)C(C)C` (stereo not given), the call was inactive.

As for `C[C@]12CCC(=O)C=C1CC[C@@H]1[C@@H]2CC[C@@]2(C)[C@H]1CC[C@]2(C)O`, the compound was called inactive.

As for `ClC1=C(Cl)[C@]2(Cl)[C@@H]3[C@@H]4C[C@@H]([C@H]5O[C@@H]45)[C@@H]3[C@@]1(Cl)C2(Cl)Cl`, the AC50 is 0.0321 µM (active).

Regarding `COc1ccc(O)c(C(C)(C)C)c1`, the compound was classed as inactive.

As to `CCOC(=O)C(O)(c1ccc(Cl)cc1)c1ccc(Cl)cc1`, the compound was classed as inactive.

As for `CC#Cc1cc(C)nc(Nc2ccccc2)n1`, the AC50 was 7.38 µM (active).

Turning to `CCCCCCCCOC(=O)c1ccccc1C(=O)OCCCCCCCC`, the call was inactive.

Consider `Cc1ccccc1O`, for which the call was inactive.

On to `CCCCCCCCCc1ccc(O)cc1`, for which the result was inactive.

Consider `O=C(N[C@H]1CN2CCC1CC2)c1cc2ccoc2cn1`, for which the compound was called inactive.

`CCCN(CCC)N=O`: the call was inactive.

With `C=CC(N)=O`, the result was inactive.

Regarding `CN(C)CCO`, the outcome was inactive.

`O=S(=O)(O)C(F)(F)C(F)(F)C(F)(F)C(F)(F)F`: the result was inactive.

As for `CCC(C)c1cc([N+](=O)[O-])cc([N+](=O)[O-])c1O` (stereo not given), the AC50 was 1.77 µM (active).

Consider `CCCCCCCCCC[N+](C)(C)CCCCCCCCCC`, for which the AC50 was 76.7 µM (active).

Regarding `Oc1ccc(C(c2ccc(O)cc2)(C(F)(F)F)C(F)(F)F)cc1`, the compound was called inactive.

For `N#Cc1ccc(N(CC(N)=O)CC(F)(F)F)cc1C(F)(F)F`, the call was inactive.

As for `CCC(=O)O[C@H]1CC[C@H]2[C@@H]3CCC4=CC(=O)CC[C@]4(C)[C@H]3CC[C@]12C`, the call was inactive.

In the case of `O=S(=O)(O)C(F)(F)C(F)(F)C(F)(F)C(F)(F)C(F)(F)C(F)(F)F`, the compound was called inactive.

Take `Cc1cc2c3c(c1)C(c1ccccc1)=N[C@@H](NC(=O)c1ccncc1)C(=O)N3CC2`: the AC50 was 50 µM (active).

As for `O=C(NC(=O)c1cc(F)c(F)cc1Cl)Nc1cc(F)ccc1N1CCC(C(=O)O)CC1`, the compound was called inactive.

On to `CCC(C)(CC)c1cc(NC(=O)c2c(OC)cccc2OC)on1`, for which the compound was called inactive.

Consider `O=C(NC(=O)c1c(F)cccc1F)Nc1cc(Cl)c(OC(F)(F)C(F)F)c(Cl)c1`, for which the call was inactive.

On to `CC1=C2C[C@H]3[C@@H](CC=C4C[C@@H](O)CC[C@@]43C)[C@@H]2CC[C@]12O[C@@H]1C[C@H](C)CN[C@H]1[C@H]2C`, for which the compound was classed as inactive.

Take `CC(C)(O)C(=O)Nc1ccc([N+](=O)[O-])c(C(F)(F)F)c1`: the call was inactive.

`CCOCCOC(C)=O`: the compound was called inactive.

In the case of `CCCCCCOC(=O)c1ccccc1C(=O)OCCCCCC`, the compound was classed as inactive.

Turning to `C=CC(=O)NCNC(=O)C=C`, the call was inactive.

Consider `Nn1cnnc1`, for which the compound was called inactive.

For the compound `CN(C)c1nc(=O)n(C2CCCCC2)c(=O)n1C`, the outcome was inactive.

Regarding `Cc1ccccc1[N+](=O)[O-]`, the call was inactive.

As for `Clc1ccc(C(Cl)(Cl)Cl)cc1`, the compound was classed as inactive.

Values taken from PubChem BioAssay (EPA / NIEHS).
